A selection: hits, their analogues and other compounds. The true share with any hit is near 4.7%.
Plk1 PBD FP = Plk1 polo box domain binding inhibitors, primary screen, biochemical, fluorescence polarization; Serine/threonine-protein kinase PLK1 (Homo sapiens), P53350; Plk1 PBD phosphopeptide binding; inhibition, %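 (tested at about 20 µM)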; actives 0.13% (n = 97,000); in the data active means inhibition above about 34%, passing the limit was not always enough
Target sequence (P53350 whole entry, looked up, the tested form may be a part): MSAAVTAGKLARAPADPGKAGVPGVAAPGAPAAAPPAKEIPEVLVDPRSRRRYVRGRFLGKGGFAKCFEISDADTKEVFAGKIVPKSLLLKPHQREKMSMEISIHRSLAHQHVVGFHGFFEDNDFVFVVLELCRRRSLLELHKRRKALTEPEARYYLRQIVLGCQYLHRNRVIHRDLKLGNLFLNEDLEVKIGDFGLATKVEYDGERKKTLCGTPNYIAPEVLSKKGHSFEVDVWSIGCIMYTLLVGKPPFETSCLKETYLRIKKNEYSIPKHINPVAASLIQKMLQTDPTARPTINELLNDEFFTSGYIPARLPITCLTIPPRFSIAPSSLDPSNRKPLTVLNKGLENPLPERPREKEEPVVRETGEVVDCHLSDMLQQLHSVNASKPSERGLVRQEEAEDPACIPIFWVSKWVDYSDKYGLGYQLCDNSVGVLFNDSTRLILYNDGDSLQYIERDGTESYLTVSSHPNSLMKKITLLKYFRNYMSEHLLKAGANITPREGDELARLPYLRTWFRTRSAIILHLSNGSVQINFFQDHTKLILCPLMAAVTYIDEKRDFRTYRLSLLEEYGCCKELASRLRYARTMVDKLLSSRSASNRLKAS
sdo1 growth = growth rescue of sdo1-depleted yeast, primary screen, S. cerevisiae, bone marrow failure model. S. cerevisiae sdo1-depleted JHY4D growth rescue, OD600 30 h; stronger effect = higher value; pdr5 snq2 efflux-pump mutant strain. z-score at 10 µM. actives 0.21% (n = 140,000). AID 817, 2007;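 active means z-score above 3 at both the 24 hr and the 30 hr optical density reads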;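 further: z-score against mean and SD of all compound wells on the same plate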
PLK1 kinase inh = human PLK1 kinase inhibitors, primary screen, biochemical, TR-FRET | AID 619, 2007 | actives 0.53% (n = 97,000) | inhibition, % at 10 µM | recombinant PLK1 kinase, TR-FRET peptide phosphorylation | Serine/threonine-protein kinase PLK1 (Homo sapiens), P53350;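 active means inhibition of 50% or more in the single-concentration screen; inactive means inhibition below 50%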;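 further: 0% = DMSO max control and 100% = H-89 dihydrochloride min control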
PTK2B oligo ant = antagonists of Pyk2 self-association, primary screen, Q293 cells, FERM NanoBiT luminescence, HTS; Protein-tyrosine kinase 2-beta (Homo sapiens), Q14289; stronger effect = lower value; z-score (the deposit names both 25 µM and 10 µM); actives 0.83% (n = 99,000);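 active means Z-score of -3 or lower, scaled per plate to the spread of control and sample wells; inactive means z-score above -3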;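 further: negative z-score means lost luminescence so less FERM oligomerization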
Cav3 T inh = Cav3.2 calcium influx blockers – cell-based, Fluo-4 calcium fluorescence, FDSS, MLSMR library, primary screen; Cav3.2-expressing cells; stronger effect = lower value; B-score at 10 µM; Voltage-dependent T-type calcium channel subunit alpha-1H (Homo sapiens), O95180; AID 449739, 2010; actives 4% (n = 100,000);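 active means single-dose well whose peak fluorescence ratio is a statistical outlier from its plate by either plate-standardised score or position-corrected B-score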
DAT uptake mod = changed hDAT dopamine uptake under cocaine IC80, either direction, primary screen, cocaine antagonist project, cell-based, LLC-PK1 hDAT, [14C]-dopamine uptake, MLSMR; Sodium-dependent dopamine transporter (Homo sapiens), Q01959; AID 449768, 2010; B-score at 10 µM; LLC-PK1 hDAT cells, [14C]-dopamine uptake with cocaine IC80; actives deviate in either direction; actives 1.3% (n = 110,000);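 active means Z score or B-score, a plate-position-corrected score, falls beyond the plate's 99.7% confidence bounds, in either direction; inactive means both scores lie inside the 99.7% bounds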;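 further: scored against the spread of the other compound wells on the same plate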
Active calls of the source: *; nt = no result given.

SMILES	Plk1 PBD FP	sdo1 growth	PLK1 kinase inh	PTK2B oligo ant	Cav3 T inh	DAT uptake mod
O=C(Cn1ncc2c1-c1ccccc1OC2)Nc1nc2ccccc2s1	1.8	-0.92	2.8	nt	-9.42*	-0.673
CCC(=O)N(C)CCc1cc2c(c(OC)c1/C=N/NC(=O)c1ccc(Br)cc1)OCO2	nt	0.14	nt	nt	nt	nt
CCC(c1nnnn1Cc1ccco1)N1CCN(c2cc(Cl)ccc2C)CC1 (stereo not given)	2.0	-1.22	-11.3	-0.16	-5.76*	0.748
COc1ccccc1OCC(=O)Nc1nonc1NC(=O)COc1ccccc1OC	nt	0.23	nt	nt	nt	nt
CC1CCC(C(=O)NC(C(=O)N2CCc3ccccc3C2)C(C)C)CC1 (stereo not given)	-3.4	-1	-13.4	-0.58	-5.36*	-0.852
COc1ccc(-c2nc3ccccc3n2Cc2ccccc2)cc1	6.4	-1.33	-11.7	-1.09	-9.91*	0.667
CCOC(=O)c1sc(NC(=O)CSc2nnc(C(C)C)n2CC)nc1C	-1.0	0.27	7.0	0.42	0.0937	2.54*
CC1=CCC(C(=O)N/N=C/c2cccs2)C(c2ccc(F)cc2)C1 (stereo not given)	-136.6	-1.8	-6.6	-0.62	-5.28*	-1.07
CCS(=O)(=O)Nc1ccc(-c2nnc(SCC(=O)c3cccc(OC)c3)o2)cc1	5.1	0.15	-9.8	1.91	0.00201	1.12
Cc1cccc(N2CCN(C(=O)c3ccncc3)CC2)c1C	-25.9	0.8	-4.1	1.41	1.46	-1.99
CC(=O)N1CC(=O)N=C1SCC(=O)Nc1nc(-c2ccccc2)c(-c2ccccc2)s1	nt	-1.12	nt	nt	nt	nt
Cc1cc(Cl)c2ccccc2n1	nt	0.85	nt	nt	nt	nt
CC(=O)OCC1OC(Nc2cccc(C)c2)C(OC(C)=O)C(OC(C)=O)C1OC(C)=O (stereo not given)	nt	1.32	nt	nt	nt	nt
Cc1sc2nc(C(C)Nc3ccccc3N3CCOCC3)[nH]c(=O)c2c1C (stereo not given)	-7.5	-1.92	-14.3	-0.54	-2.37	-7.52*
CCC(=O)NC(c1cccc([N+](=O)[O-])c1)c1c(OC(C)=O)ccc2ccccc12 (stereo not given)	-6.8	-0.89	-9.2	-3.32*	-1.78	2.07
Cc1cc(C)c(N=C2CCCN2Cc2ccccc2)c(C#N)c1	-2.1	-0.99	-2.1	-1.62	-4.75*	3*
Cn1c(CN2CCN(c3ccc(Cl)cc3)CC2)nc2ccccc21	21.1	-2.17	2.0	-0.08	-1.43	0.875
Cc1ccc(C2CN(C)C3(C(=O)Nc4ccccc43)C23COc2ccccc2C3=O)cc1 (stereo not given)	1.7	-1.46	9.2	-3.57*	nt	nt
CCOC(=O)C1CCCN(C(=O)c2cc3nc(-c4cccc(OC)c4)cc(C(F)(F)F)n3n2)C1 (stereo not given)	-4.7	-0.23	-8.5	-0.92	-2.6	2.7*
COCCn1c(SCc2cnc(-c3ccccc3)s2)nnc1-c1ccncc1	21.3	-1.17	-8.1	0.36	1.99	0.939
COc1cccc(C(=O)Nc2nnc(-c3cccs3)o2)c1	-2.6	-2.28	-6.0	nt	nt	nt
Cc1ccc(C)c(S(=O)(=O)N2CC(=O)N(CCc3ccccc3)C(=O)C2)c1	nt	-0.49	nt	nt	nt	nt
CCCCCOC(=O)c1cc(=O)[nH]c2ccccc12	1.1	-0.73	2.2	-3.54*	nt	9.75e-05
CS(=O)(=O)N1CCN(c2ccccc2NC(=O)Cc2ccc(Cl)cc2)CC1	20.4	-0.6	-3.2	-0.09	-1.45	1.62
Cc1ccc(NC(=O)COC(=O)CNC(=O)c2ccc(Br)cc2)c(C)c1	nt	-0.64	nt	nt	nt	nt
SMILES	Plk1 PBD FP	sdo1 growth	PLK1 kinase inh	PTK2B oligo ant	Cav3 T inh	DAT uptake mod
O=C(NC(=S)N1CCN(c2ccc([N+](=O)[O-])cc2)CC1)c1ccccc1F	nt	-1.44	nt	nt	nt	nt
Cc1cccc(N2CCN(C(=O)c3ccc4nc[nH]c4c3)CC2)c1C	nt	0.15	nt	nt	nt	nt
Cc1cc(N2CCCCC2)nc2ccc(NC(=O)c3ccc(Br)o3)cc12	32.2	-1.19	7.6	0.37	-4.92*	0.409
COCC(=O)Nc1cccc(C(F)(F)F)c1	17.0	1.11	-4.6	0.43	0.011	-0.0028
Cc1ccc(CSCCNC(=O)CSCc2ccc([N+](=O)[O-])cc2)cc1	6.7	-0.48	-6.1	0.81	-4.27*	1.09
CN(C)S(=O)(=O)c1cc(NC(=O)COC(=O)c2ccc3c(c2)OCO3)ccc1Cl	nt	0.88	nt	nt	nt	nt
Cc1ccccc1Nc1c(N)c(=O)oc2ccccc12	-5.0	-0.29	-8.0	-0.31	-1.31	-7.69*
O=C(COC(=O)C1CCN(S(=O)(=O)c2ccccc2C(F)(F)F)CC1)NCc1ccc(F)cc1	nt	-0.2	nt	nt	nt	nt
O=C(c1ccco1)N1CCN(C(c2cccs2)c2nnnn2C2CCCC2)CC1 (stereo not given)	8.3	-0.11	0.7	0.2	0.157	0.742
CC(C)(C#CCN1CCCCC1)OCCOC(c1ccccc1)c1ccccc1	nt	-0.95	nt	nt	nt	nt
CCCNC(=O)COC(=O)c1ccccc1OCc1ccc(Cl)cc1	-20.5	-0.96	-7.6	-0.31	-3.89	0.186
Cc1c(Cl)cccc1NC(=S)NCCC(c1ccccc1)c1ccccc1	nt	-1.23	nt	-0.56	-6.86*	-0.042
CCC(=O)N1CC2(CC(c3cccc(NC(=O)COc4ccc(Cl)cc4)c3)=NO2)C[C@@H]1C(N)=O (stereo not given in full)	nt	nt	nt	nt	0.76	-0.717
Cc1ccc(-n2ncc3c(NNC(=O)Cc4ccccc4)ncnc32)cc1	nt	0.97	nt	nt	nt	nt
COc1ccccc1C(=O)NN=C1CCN(Cc2ccccc2)CC1	nt	1.9	nt	nt	nt	nt
CCCn1nnc(NC(=O)c2ccc(-c3cccc(Cl)c3)o2)n1	-0.8	-0.44	-1.6	0.54	-5.04*	0.328
COc1ccc(S(=O)(=O)N2CCCC(C(=O)NC3CCCCC3)C2)cc1 (stereo not given)	-30.1	-0.49	-7.5	0.78	0.392	-0.387
CC(=O)c1ccc(NC(=O)CSc2nnc(Cc3cccn3C)n2-c2ccc(F)cc2)cc1	3.8	0.34	-4.8	nt	1.32	0.0405
CCCCOc1ccc(C(=O)N/C(=C\c2ccc(OC)cc2)C(=O)OCc2ccco2)cc1	-20.9	-1.04	-3.8	-0.83	-8.62*	1.05
Cc1nc(-c2cccnc2)sc1C(=O)Nc1ccc(Cl)cc1	-3.5	-0.86	-7.9	-0.25	-1.9	0.799
NNC(=O)c1ccc(O)cc1O	nt	-0.89	nt	nt	nt	nt
CC(=O)C1C(c2ccc(Br)cc2)C2C(C)=NN=C2CC1(C)O (stereo not given)	nt	2.08	nt	nt	nt	nt
CCc1ccccc1N1C(=O)c2cccc3c(N4CCOCC4)c([N+](=O)[O-])cc(c23)C1=O	-12.8	-0.72	-9.8	-3.03*	0.688	-0.188
CN(C)c1ccc(C2C=C(c3ccc(Cl)cc3OC(F)F)Nc3ncnn32)cc1 (stereo not given)	nt	-1.58	nt	-1.35	-5.93*	0.214
